About 7,900 targets were measured; listed, in parts, are those with a hit and a random draw of the rest. About 0.6% of all pairs of compound and target were hits. Values without a mark were called inactive.

Chain of UniProt P51946 (P51946 whole entry, looked up): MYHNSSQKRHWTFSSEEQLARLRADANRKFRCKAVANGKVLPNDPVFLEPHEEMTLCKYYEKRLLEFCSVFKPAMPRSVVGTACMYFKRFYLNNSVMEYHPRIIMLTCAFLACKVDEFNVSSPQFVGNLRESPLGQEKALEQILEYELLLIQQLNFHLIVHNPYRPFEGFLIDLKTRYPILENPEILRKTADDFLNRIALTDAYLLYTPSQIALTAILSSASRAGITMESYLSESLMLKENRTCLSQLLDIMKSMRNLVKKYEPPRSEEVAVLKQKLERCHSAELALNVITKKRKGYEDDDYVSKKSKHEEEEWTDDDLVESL
Chain of UniProt P60033 (P60033 whole entry, looked up): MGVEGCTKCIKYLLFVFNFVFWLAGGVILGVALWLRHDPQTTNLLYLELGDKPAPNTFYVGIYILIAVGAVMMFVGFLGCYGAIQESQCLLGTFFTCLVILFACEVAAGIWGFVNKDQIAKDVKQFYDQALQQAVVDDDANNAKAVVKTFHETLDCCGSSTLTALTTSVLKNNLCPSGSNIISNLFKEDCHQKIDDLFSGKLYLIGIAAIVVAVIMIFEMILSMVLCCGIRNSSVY
Chain of UniProt P46109 (P46109 whole entry, looked up): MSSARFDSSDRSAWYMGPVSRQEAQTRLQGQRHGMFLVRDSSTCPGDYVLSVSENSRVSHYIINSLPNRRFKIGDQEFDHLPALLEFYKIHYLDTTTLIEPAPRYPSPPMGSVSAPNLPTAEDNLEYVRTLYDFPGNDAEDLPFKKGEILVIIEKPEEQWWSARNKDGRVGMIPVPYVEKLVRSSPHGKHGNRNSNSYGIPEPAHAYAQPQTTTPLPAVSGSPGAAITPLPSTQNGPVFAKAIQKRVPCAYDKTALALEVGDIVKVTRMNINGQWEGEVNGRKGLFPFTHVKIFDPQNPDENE
Chain of UniProt Q8N1A6 (Q8N1A6 whole entry, looked up): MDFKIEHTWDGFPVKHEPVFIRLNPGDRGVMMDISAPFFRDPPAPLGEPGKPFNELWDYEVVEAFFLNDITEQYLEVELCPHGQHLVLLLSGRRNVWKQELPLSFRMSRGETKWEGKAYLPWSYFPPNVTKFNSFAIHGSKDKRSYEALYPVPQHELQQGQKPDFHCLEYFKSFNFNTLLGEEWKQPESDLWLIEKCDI
Chain of UniProt P21964 (P21964 whole entry, looked up): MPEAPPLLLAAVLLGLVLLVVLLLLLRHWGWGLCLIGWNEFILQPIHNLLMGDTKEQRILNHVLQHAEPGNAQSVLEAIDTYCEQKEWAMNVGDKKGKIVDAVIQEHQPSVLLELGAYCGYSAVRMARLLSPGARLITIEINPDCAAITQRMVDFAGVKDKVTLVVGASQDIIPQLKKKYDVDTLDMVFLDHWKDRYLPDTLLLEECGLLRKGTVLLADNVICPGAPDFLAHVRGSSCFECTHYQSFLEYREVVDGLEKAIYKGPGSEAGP
Chain of UniProt Q00587 (Q00587 whole entry, looked up): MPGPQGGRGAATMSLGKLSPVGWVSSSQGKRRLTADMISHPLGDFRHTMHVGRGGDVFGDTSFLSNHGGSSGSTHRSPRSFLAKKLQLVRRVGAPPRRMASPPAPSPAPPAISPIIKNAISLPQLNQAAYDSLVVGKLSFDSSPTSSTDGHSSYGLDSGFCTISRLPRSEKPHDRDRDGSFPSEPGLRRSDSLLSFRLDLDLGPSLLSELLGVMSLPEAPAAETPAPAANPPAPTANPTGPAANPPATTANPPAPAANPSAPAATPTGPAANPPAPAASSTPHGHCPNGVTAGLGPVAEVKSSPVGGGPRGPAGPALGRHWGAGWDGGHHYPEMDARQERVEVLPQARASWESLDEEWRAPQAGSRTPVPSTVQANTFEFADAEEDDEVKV
Chain of UniProt P50750 (P50750 whole entry, looked up): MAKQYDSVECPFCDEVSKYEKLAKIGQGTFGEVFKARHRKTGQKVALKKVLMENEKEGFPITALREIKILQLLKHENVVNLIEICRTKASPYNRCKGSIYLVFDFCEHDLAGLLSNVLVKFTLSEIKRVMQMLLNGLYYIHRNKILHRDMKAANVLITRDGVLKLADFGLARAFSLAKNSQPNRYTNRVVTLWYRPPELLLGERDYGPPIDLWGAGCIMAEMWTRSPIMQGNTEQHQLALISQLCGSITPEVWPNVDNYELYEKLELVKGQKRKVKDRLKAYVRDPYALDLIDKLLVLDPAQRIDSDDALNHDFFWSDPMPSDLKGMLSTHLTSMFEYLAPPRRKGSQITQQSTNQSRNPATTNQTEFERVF
Chain of UniProt P0C0L4 (P0C0L4 whole entry, looked up): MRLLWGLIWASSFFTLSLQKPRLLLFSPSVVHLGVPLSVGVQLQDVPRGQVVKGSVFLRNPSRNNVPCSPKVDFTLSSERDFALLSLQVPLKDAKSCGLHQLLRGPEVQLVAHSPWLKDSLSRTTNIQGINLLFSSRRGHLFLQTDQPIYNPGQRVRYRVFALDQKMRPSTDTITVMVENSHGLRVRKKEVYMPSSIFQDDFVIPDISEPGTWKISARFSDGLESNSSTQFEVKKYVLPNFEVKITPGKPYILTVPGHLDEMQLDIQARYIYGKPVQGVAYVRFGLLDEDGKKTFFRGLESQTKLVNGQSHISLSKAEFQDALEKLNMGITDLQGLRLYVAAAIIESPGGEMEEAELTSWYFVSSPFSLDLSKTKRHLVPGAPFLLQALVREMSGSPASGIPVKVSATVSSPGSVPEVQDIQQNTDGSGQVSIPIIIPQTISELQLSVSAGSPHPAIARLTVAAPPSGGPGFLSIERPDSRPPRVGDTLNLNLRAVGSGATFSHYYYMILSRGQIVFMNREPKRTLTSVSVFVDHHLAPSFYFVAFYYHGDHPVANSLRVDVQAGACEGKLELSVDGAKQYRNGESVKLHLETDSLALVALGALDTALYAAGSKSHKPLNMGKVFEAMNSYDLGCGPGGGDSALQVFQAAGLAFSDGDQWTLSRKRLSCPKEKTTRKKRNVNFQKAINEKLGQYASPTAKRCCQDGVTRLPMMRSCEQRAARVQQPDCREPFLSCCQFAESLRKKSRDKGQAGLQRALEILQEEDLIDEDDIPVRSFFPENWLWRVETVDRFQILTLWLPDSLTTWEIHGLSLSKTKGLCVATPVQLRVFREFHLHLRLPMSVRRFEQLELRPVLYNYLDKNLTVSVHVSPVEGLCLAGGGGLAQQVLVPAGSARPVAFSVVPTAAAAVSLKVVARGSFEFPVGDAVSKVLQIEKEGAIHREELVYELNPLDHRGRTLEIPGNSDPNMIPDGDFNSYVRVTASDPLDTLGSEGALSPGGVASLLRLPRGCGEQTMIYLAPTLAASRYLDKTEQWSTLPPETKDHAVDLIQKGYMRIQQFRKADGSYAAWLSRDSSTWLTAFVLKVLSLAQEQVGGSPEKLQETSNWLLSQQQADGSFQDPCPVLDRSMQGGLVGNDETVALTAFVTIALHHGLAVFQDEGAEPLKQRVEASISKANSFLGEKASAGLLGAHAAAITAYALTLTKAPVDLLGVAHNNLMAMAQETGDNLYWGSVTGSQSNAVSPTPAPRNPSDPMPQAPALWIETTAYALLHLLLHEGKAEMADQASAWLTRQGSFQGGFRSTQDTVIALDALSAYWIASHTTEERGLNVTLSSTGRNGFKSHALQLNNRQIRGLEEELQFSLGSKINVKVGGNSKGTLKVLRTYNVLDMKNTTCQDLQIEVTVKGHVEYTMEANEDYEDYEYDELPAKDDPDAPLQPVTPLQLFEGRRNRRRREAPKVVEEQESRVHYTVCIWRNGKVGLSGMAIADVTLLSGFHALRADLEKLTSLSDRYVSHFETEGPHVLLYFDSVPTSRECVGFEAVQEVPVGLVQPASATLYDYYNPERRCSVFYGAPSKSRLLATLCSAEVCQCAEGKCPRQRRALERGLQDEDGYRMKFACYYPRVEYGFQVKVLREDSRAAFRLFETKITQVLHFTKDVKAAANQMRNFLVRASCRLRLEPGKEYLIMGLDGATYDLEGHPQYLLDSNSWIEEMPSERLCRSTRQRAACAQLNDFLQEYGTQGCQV
Chain of UniProt Q01459 (Q01459 whole entry, looked up): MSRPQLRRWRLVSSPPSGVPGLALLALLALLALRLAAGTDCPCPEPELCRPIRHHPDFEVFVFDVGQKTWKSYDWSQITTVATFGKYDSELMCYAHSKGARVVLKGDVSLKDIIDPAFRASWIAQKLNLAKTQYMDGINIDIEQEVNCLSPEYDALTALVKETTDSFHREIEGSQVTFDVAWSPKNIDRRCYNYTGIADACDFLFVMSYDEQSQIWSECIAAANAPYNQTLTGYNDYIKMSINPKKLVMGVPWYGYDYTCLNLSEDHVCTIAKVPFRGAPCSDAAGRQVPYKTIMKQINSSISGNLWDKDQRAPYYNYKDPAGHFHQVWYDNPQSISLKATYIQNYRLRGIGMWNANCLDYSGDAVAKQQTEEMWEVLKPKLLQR
Chain of UniProt O95628 (O95628 whole entry, looked up): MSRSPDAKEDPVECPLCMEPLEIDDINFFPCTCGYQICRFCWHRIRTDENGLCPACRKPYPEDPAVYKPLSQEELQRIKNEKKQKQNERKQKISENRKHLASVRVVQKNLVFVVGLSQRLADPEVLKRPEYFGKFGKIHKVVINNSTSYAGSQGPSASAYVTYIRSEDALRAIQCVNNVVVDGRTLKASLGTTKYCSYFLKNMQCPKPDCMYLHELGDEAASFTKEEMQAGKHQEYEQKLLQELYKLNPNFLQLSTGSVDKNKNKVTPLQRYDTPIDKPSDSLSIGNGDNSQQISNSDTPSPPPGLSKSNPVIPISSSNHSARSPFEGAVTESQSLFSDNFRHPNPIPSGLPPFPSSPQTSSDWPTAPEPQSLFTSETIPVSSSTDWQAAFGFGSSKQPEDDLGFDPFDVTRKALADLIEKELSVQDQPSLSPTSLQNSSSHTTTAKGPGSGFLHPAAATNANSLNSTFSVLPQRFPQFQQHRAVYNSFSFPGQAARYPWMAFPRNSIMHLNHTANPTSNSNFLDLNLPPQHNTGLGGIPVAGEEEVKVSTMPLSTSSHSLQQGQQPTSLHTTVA
Chain of UniProt P14854 (P14854 whole entry, looked up): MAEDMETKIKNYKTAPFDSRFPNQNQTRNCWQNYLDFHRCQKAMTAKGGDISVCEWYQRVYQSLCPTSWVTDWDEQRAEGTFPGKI

Compound in the first experiment: Cc1sc2c(c1C)C(c1ccc(Cl)cc1)=N[C@@H](CC(=O)OC(C)(C)C)c1nnc(C)n1-2
Put plainly: log2 fold change, soluble protein after heating vs DMSO (PISA); higher = thermal stabilisation; K562 cells, 10 uM, 30 min; active = over 0.2 and 3.5 SD of the protein, either way, in both replicates (recomputed). Put shortly: (§1)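 K562 cells at 2×10^6 cells/mL were treated with 10 μM compound for 30 min. Aliquots were heated for 3 min across 48°C-58°C, pooled, and extracted in PBS with 0.5% NP-40 at 4°C; soluble protein was the supernatant after 21,000xg for 90 min. Soluble protein was quantified by TMTpro 16plex LC-MS/MS with channel sums equalised, and reported as log2 fold change in thermal stability against DMSO controls, with values from duplicates.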
In the case of CCDC82 (UniProt Q8N4S0), the log2 fold change is 0.043.

In the case of CCDC59 (UniProt Q9P031), the log2 fold change was 0.165.

Regarding COASY isoform 2 (UniProt Q13057), the log2 fold change is -0.037.

On to CDC42EP1 (UniProt Q00587), for which the log2 fold change is 0.043.

Take C4orf33 (UniProt Q8N1A6): the log2 fold change is 0.024.

In the case of CLN3 (UniProt Q13286), the log2 fold change is -0.119.

Turning to CNOT4 isoform 6 (UniProt O95628), the log2 fold change is -0.01.

Consider CDK16 isoform 2 (UniProt Q00536), for which the log2 fold change is -0.014.

CASTOR2 (UniProt A6NHX0): the log2 fold change was -0.065.

Take CD81 (UniProt P60033): the log2 fold change was 0.03.

As to COX6B1 (UniProt P14854), the log2 fold change was -0.153.

As to CLN8 (UniProt Q9UBY8), the log2 fold change was 0.043.

COMT (UniProt P21964): the log2 fold change is -0.028.

For the target CSE1L (UniProt P55060), the log2 fold change is -0.028.

As for CSTF3 (UniProt Q12996), the log2 fold change is 0.03.

Take CDC37L1 (UniProt Q7L3B6): the log2 fold change is 0.337.

For CDK9 isoform 2 (UniProt P50750), the log2 fold change is 0.089.

CTBS (UniProt Q01459): the log2 fold change was -0.019.

With CAD (UniProt P27708), the log2 fold change was -0.005.

Regarding C4A (UniProt P0C0L4), the log2 fold change is -0.101.

Take COQ9 (UniProt O75208): the log2 fold change is -0.081.

Consider CD53 (UniProt P19397), for which the log2 fold change is 0.083.

As to CCNH (UniProt P51946), the log2 fold change is 0.002.

On to CNOT2 (UniProt Q9NZN8), for which the log2 fold change was 0.031.

For the target CHMP4C (UniProt Q96CF2), the log2 fold change is 0.051.

Regarding CASP10 isoform 4 (UniProt Q92851), the log2 fold change was 0.002.

As for CA1 (UniProt P00915), the log2 fold change is 0.007.

For the target CASP3 (UniProt P42574), the log2 fold change is -0.055.

CRKL (UniProt P46109): the log2 fold change was 0.016.

In the case of CPSF3 (UniProt Q9UKF6), the log2 fold change is -0.026.

Compound in another experiment: c1ccc([C@@H]2C[C@H]2NC2CCNCC2)cc1
The experiment is described as above. Put shortly:
as §1
Turning to CCDC82 (UniProt Q8N4S0), the log2 fold change is 0.004.

Consider CCDC59 (UniProt Q9P031), for which the log2 fold change was 0.052.

Turning to COASY isoform 2 (UniProt Q13057), the log2 fold change is -0.021.

Consider CDC42EP1 (UniProt Q00587), for which the log2 fold change is -0.029.

With C4orf33 (UniProt Q8N1A6), the log2 fold change is -0.003.

As to CLN3 (UniProt Q13286), the log2 fold change was 0.087.

CNOT4 isoform 6 (UniProt O95628): the log2 fold change is 0.018.

In the case of CDK16 isoform 2 (UniProt Q00536), the log2 fold change is -0.074.

In the case of CASTOR2 (UniProt A6NHX0), the log2 fold change is -0.016.

For CD81 (UniProt P60033), the log2 fold change was 0.109.

In the case of COX6B1 (UniProt P14854), the log2 fold change is -0.054.

On to CLN8 (UniProt Q9UBY8), for which the log2 fold change was -0.057.

Consider COMT (UniProt P21964), for which the log2 fold change is -0.038.

With CSE1L (UniProt P55060), the log2 fold change was -0.009.

On to CSTF3 (UniProt Q12996), for which the log2 fold change was -0.016.

With CDC37L1 (UniProt Q7L3B6), the log2 fold change is 0.02.

For the target CDK9 isoform 2 (UniProt P50750), the log2 fold change is 0.

Turning to CTBS (UniProt Q01459), the log2 fold change is -0.006.

On to CAD (UniProt P27708), for which the log2 fold change was -0.033.

In the case of C4A (UniProt P0C0L4), the log2 fold change is -0.01.

As to COQ9 (UniProt O75208), the log2 fold change is 0.036.

As to CD53 (UniProt P19397), the log2 fold change was 0.014.

Turning to CCNH (UniProt P51946), the log2 fold change was 0.033.

On to CNOT2 (UniProt Q9NZN8), for which the log2 fold change was -0.002.

Consider CHMP4C (UniProt Q96CF2), for which the log2 fold change is 0.03.

In the case of CASP10 isoform 4 (UniProt Q92851), the log2 fold change was -0.145.

In the case of CA1 (UniProt P00915), the log2 fold change is 0.018.

As to CASP3 (UniProt P42574), the log2 fold change was 0.003.

For CRKL (UniProt P46109), the log2 fold change is -0.002.

Turning to CPSF3 (UniProt Q9UKF6), the log2 fold change was 0.009.

The record behind these values is the supplement of paper PMC10849652.
